Results reported in PubChem BioAssay AID1159580 (chemical genetic matrix, 2015).
The campaign covered roughly 5,500 compounds. About 2,000 (36%) were called active. Not shown: some 18% with an inconclusive outcome. Cut-off read from the data, not from the text of the source: active = normalized growth mostly below about 0.91 (no sharp cut-off); inconclusive = no clear call, values can overlap the other calls; inactive = mostly above about 0.92. The list shows a part of the results.

Test: chemical genetic growth profiling, strain panel (AID 1159580);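 note: tested at 20 µM; growth read once vehicle control cultures reached saturation at 30 °C; 1 = growth at the plate median or of vehicle wells; lower values mean less growth of the strain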
Details: growth OD

Measured: normalized growth

C[C@]12CCC3C(CC[C@H]4C[C@@H](O)CC[C@]34C)C1CCC2=O (some centres undefined)
inactive: S. cerevisiae deletion strains, locus YKL068W, active compounds read low 1.03 | S. cerevisiae deletion strains, locus YKL085W, strain MDH1 (second series), active compounds read low 0.973 | S. cerevisiae deletion strains, locus YKL085W, strain MDH1, active compounds read low 0.973 | S. cerevisiae deletion strains, locus YKL160W, strain elf1, active compounds read low 0.919 | S. cerevisiae deletion strains, locus YKR026C, strain gcn3, active compounds read low 1.06 | S. cerevisiae deletion strains, locus YKR091W, strain srl3, active compounds read low 1.05 | S. cerevisiae deletion strains, locus YLL001W, strain dnm1, active compounds read low 0.923 | S. cerevisiae deletion strains, locus YLL026W, active compounds read low 0.994 | S. cerevisiae deletion strains, locus YLL041C, strain sdh2, active compounds read low 1.04 | S. cerevisiae deletion strains, locus YLR027C, strain aat2, active compounds read low 0.939 | S. cerevisiae deletion strains, locus YLR102C, strain apc9, active compounds read low 1.02 | S. cerevisiae deletion strains, locus YLR113W, strain HOG1, active compounds read low 1.01 | S. cerevisiae deletion strains, locus YLR258W, strain gsy2, active compounds read low 0.945 | S. cerevisiae deletion strains, locus YLR342W, strain FKS1, active compounds read low 0.995 | S. cerevisiae deletion strains, locus YLR370C, strain arc18, active compounds read low 1.04 | S. cerevisiae deletion strains, locus YLR371W, strain rom2, active compounds read low 1.03 | S. cerevisiae deletion strains, locus YLR384C, strain iki3, active compounds read low 1.03 | S. cerevisiae deletion strains, locus YML016C, strain PPZ1, active compounds read low 0.931 | S. cerevisiae deletion strains, locus YML120C, strain ndi1, active compounds read low 0.935 | S. cerevisiae deletion strains, locus YML124C, strain tub3, active compounds read low 0.944 | S. cerevisiae deletion strains, locus YMR058W, strain fet3, active compounds read low 0.943 | S. cerevisiae deletion strains, locus YMR078C, strain ctf18, active compounds read low 0.979 | S. cerevisiae deletion strains, locus YMR125W, strain sto1, active compounds read low 1.06 | S. cerevisiae deletion strains, locus YMR129W, active compounds read low 1.04 | S. cerevisiae deletion strains, locus YMR205C, strain PFK2, active compounds read low 0.94 | S. cerevisiae deletion strains, locus YMR231W, strain pep5, active compounds read low 1.01 | S. cerevisiae deletion strains, locus YMR263W, strain SAP30, active compounds read low 0.925 | S. cerevisiae deletion strains, locus YMR307W, strain GAS1, active compounds read low 0.963 | S. cerevisiae deletion strains, locus YNL183C, strain NPR1, active compounds read low 0.874 | S. cerevisiae deletion strains, locus YNL209W, strain ssb2, active compounds read low 0.965 | S. cerevisiae deletion strains, locus YNL248C, strain rpa49, active compounds read low 0.888 | S. cerevisiae deletion strains, locus YNL250W, strain rad50, active compounds read low 0.934 | S. cerevisiae deletion strains, locus YNL271C, strain bni1, active compounds read low 0.94 | S. cerevisiae deletion strains, locus YNL322C, strain KRE1 (second series), active compounds read low 1.03 | S. cerevisiae deletion strains, locus YNR049C, strain mso1, active compounds read low 1.04 | S. cerevisiae deletion strains, locus YOL012C, strain htz1 1.94 | S. cerevisiae deletion strains, locus YOR061W, strain CKA2, active compounds read low 0.91 | S. cerevisiae deletion strains, locus YOR080W, strain dia2, active compounds read low 1.02 | S. cerevisiae deletion strains, locus YOR106W, strain vam3, active compounds read low 0.909 | S. cerevisiae deletion strains, locus YOR136W, strain idh2, active compounds read low 0.999 | S. cerevisiae deletion strains, locus YOR144C, strain elg1, active compounds read low 0.973 | S. cerevisiae deletion strains, locus YOR231W, strain MKK1, active compounds read low 0.888 | S. cerevisiae deletion strains, locus YOR265W, strain rbl2, active compounds read low 0.968 | S. cerevisiae deletion strains, locus YOR316C, strain cot1, active compounds read low 0.96 | S. cerevisiae deletion strains, locus YPL051W, strain arl3, active compounds read low 0.926 | S. cerevisiae deletion strains, locus YPL078C, strain atp4, active compounds read low 0.898 | S. cerevisiae deletion strains, locus YPL240C, strain hsp82, active compounds read low 1.01 | S. cerevisiae deletion strains, locus YPL241C, strain CIN2, active compounds read low 0.975 | S. cerevisiae deletion strains, locus YPL256C, strain CLN2, active compounds read low 0.951 | S. cerevisiae deletion strains, locus YPR119W, strain clb2, active compounds read low 1.04 | S. cerevisiae deletion strains, locus YPR141C, strain kar3, active compounds read low 1.03
active: S. cerevisiae deletion strains, locus YKL190W, strain CNB1, active compounds read low 0.862 | S. cerevisiae deletion strains, locus YKR001C, strain vps1, active compounds read low 0.899 | S. cerevisiae deletion strains, locus YLR039C, strain RIC1, active compounds read low 0.388 | S. cerevisiae deletion strains, locus YLR058C, strain SHM2, active compounds read low 0.799 | S. cerevisiae deletion strains, locus YLR221C, strain rsa3, active compounds read low 0.86 | S. cerevisiae deletion strains, locus YLR262C, strain YPT6 (second series), active compounds read low 0.435 | S. cerevisiae deletion strains, locus YLR262C, strain YPT6, active compounds read low 0.413 | S. cerevisiae deletion strains, locus YLR268W, strain sec22, active compounds read low 0.834 | S. cerevisiae deletion strains, locus YLR320W, strain mms22, active compounds read low 0.606 | S. cerevisiae deletion strains, locus YLR330W, strain CHS5, active compounds read low 0.87 | S. cerevisiae deletion strains, locus YLR342W, strain FKS1 (second series), active compounds read low 0.733 | S. cerevisiae deletion strains, locus YLR357W, strain rsc2, active compounds read low 1.16 [resistant] | S. cerevisiae deletion strains, locus YLR418C, strain cdc73, active compounds read low 0.589 | S. cerevisiae deletion strains, locus YML032C, strain rad52, active compounds read low 0.744 | S. cerevisiae deletion strains, locus YMR223W, strain ubp8, active compounds read low 0.794 | S. cerevisiae deletion strains, locus YNL067W, strain RPL9B, active compounds read low 0.825 | S. cerevisiae deletion strains, locus YNL071W, strain lat1, active compounds read low 0.663 | S. cerevisiae deletion strains, locus YNL153C, strain GIM3, active compounds read low 0.747 | S. cerevisiae deletion strains, locus YNL233W, strain BNI4, active compounds read low 0.747 | S. cerevisiae deletion strains, locus YNL298W, strain CLA4, active compounds read low 0.869 | S. cerevisiae deletion strains, locus YNL307C, strain MCK1, active compounds read low 0.366 | S. cerevisiae deletion strains, locus YNL322C, strain KRE1, active compounds read low 0.908 | S. cerevisiae deletion strains, locus YNR052C, strain pop2, active compounds read low 0.768 | S. cerevisiae deletion strains, locus YOL006C, strain TOP1, active compounds read low 0.425 | S. cerevisiae deletion strains, locus YOL147C, strain pex11, active compounds read low 0.803 | S. cerevisiae deletion strains, locus YOR001W, strain rrp6, active compounds read low 0.847 | S. cerevisiae deletion strains, locus YOR069W, strain VPS5, active compounds read low 0.913 | S. cerevisiae deletion strains, locus YOR070C, strain gyp1, active compounds read low 0.903 | S. cerevisiae deletion strains, locus YOR083W, strain WHI5, active compounds read low 0.882 | S. cerevisiae deletion strains, locus YOR184W, strain ser1, active compounds read low 0.363 | S. cerevisiae deletion strains, locus YOR270C, strain vph1, active compounds read low 0.682 | S. cerevisiae deletion strains, locus YOR290C, strain snf2, active compounds read low 0.831 | S. cerevisiae deletion strains, locus YPL055C, strain LGE1, active compounds read low 0.677 | S. cerevisiae deletion strains, locus YPL106C, strain sse1, active compounds read low 1.32 [resistant] | S. cerevisiae deletion strains, locus YPR163C, strain tif3, active compounds read low 0.856 | S. cerevisiae deletion strains, locus YPR167C, strain met16, active compounds read low 0.814 | S. cerevisiae deletion strains, strain wtn01, active compounds read low 0.849 | S. cerevisiae strains, strain wild type, active compounds read low 0.815
